Read-out in assay [1]: E-selectin (Homo sapiens) (UniProt P16581)
As to the kind of experiment: BSK_SAg_Eselectin: BioMAP Diversity Plus: SAg Assay for Eselectin Biomarker Activity (AID 2283091). As to conditions: primary human HUVEC with PBMC; actives raise or lower the signal. The method in brief:
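Human umbilical vein endothelial cells co-cultured with peripheral blood mononuclear cells, SAg system. E-selectin is measured by ELISA 24 h after dosing and fitted bidirectionally against DMSO. Cytotoxicity is checked by SRB staining of parallel cultures.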

Read-out in assay [2]: Monokine induced gamma interferon (MIG), CXCL9 (gene 4283)
The assay is described as follows: BSK_SAg_MIG: BioMAP Diversity Plus: SAg Assay for Monokine induced gamma interferon (MIG) Biomarker Activity (AID 2283092). As to conditions: primary human HUVEC with PBMC; actives raise or lower the signal. Summed up: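 Endothelial cells and PBMC were co-cultured, exposed to test chemicals, and sampled 24 h later. MIG was measured by ELISA, and responses were fitted in both directions relative to DMSO.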

Assay [3] can be described thus: BSK_SAg_PBMCCytotoxicity: PBMC Cytotoxicity Assessment in the BioMAP Diversity Plus: SAg Assay (AID 2283093).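 Further: PBMC viability measured as Alamar Blue reduction fluorescence at 546/580 nm; fitted both ways against DMSO so a hit may be loss or gain of signal.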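 On AC50: PBMC superantigen activated with SEB plus TSST-1 one hour after compound addition.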 As to conditions: primary human HUVEC with PBMC. The method in brief:
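Compound added to 75,000 PBMC/well for 1 h; SEB and TSST-1 then added at 20 ng/mL final each; 90 h incubation; Alamar Blue 6 h; read 546/580 nm ex/em. Activity fitted bidirectionally relative to DMSO baseline.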

Read-out in assay [4]: Interleukin-8 (IL8), CXCL8 (gene 3576)
As to the kind of experiment: BSK_SAg_IL8: BioMAP Diversity Plus: SAg Assay for Interleukin-8 (IL8) Biomarker Activity (AID 2283094). As to conditions: primary human HUVEC with PBMC; actives raise or lower the signal. Summed up: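 ELISA read-out of IL-8 in a primary human vascular co-culture (umbilical vein endothelium plus PBMC), taken 24 h after compound addition. Values derive from bidirectional fits against DMSO negative controls.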

Assay [5] can be described thus: BSK_SAg_Proliferation: Cell Proliferation Assessment in the BioMAP Diversity Plus: SAg Assay (AID 2283095).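 Further: relative cell number as total protein by SRB absorbance in sub-confluent culture.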 As to conditions: primary human HUVEC with PBMC. The method in brief: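 Cells (endothelium plus PBMC, human primary) were dosed with chemical, cultured 96 h, fixed in 10% TCA and stained with 0.1% SRB. Absorbance at 560 nm gave relative protein, fitted bidirectionally relative to DMSO.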

Assay [6] can be described thus: BSK_SAg_SRB: Viability Assessment in the BioMAP Diversity Plus: SAg Assay (AID 2283096).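 Further: cells read one day after compound addition; hits may be either gain or loss of signal compared with DMSO.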 As to conditions: primary human HUVEC with PBMC. The method in brief: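 Total protein by sulforhodamine B staining, 24 h after dosing, in HUVEC–PBMC co-culture; DMSO-referenced bidirectional fitting.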
Assay [7] addresses Cytochrome P450 2C19 (Homo sapiens) (UniProt P33261). The assay is described as follows: NVS_ADME_hCYP2C19: NovaScreen (NVS) CYP450-related Enzyme Activity (ADME) Assay for human CYP2C19 (AID 2283113; active means hit-call score of the fitted dose curve at least 0.9, where 1 is the maximum;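 further: potency for inhibition seen as loss of fluorescent signal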). The method in brief: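 Cell-free recombinant human CYP2C19 from insect cells, fluorescent substrate; activity read by fluorescence intensity 1 h after dosing. Primary screen in duplicate at 10 uM; actives retested in concentration series. Signal loss versus acetonitrile negative control.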

In assay [8] the target is human CYP2D6, CYP2D6 (gene 1565) (UniProt P10635). The assay is described as follows: NVS_ADME_hCYP2D6: NovaScreen (NVS) CYP450-related Enzyme Activity (ADME) Assay for human CYP2D6 (AID 2283107; active means hit-call score of the fitted dose curve at least 0.9, where 1 is the maximum). The method in brief:
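Cell-free assay using recombinant human CYP2D6 expressed in insect cells, with a fluorogenic substrate read after 1 h. Primary screen in duplicate at 10 uM; actives followed up in concentration series. Loss of signal fitted relative to acetonitrile.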

The target in assay [9] is Cytochrome P450 3A4 (Homo sapiens) (UniProt P08684). As to the kind of experiment: NVS_ADME_hCYP3A4: NovaScreen (NVS) CYP450-related Enzyme Activity (ADME) Assay for human CYP3A4 (AID 2283110; active means hit-call score of the fitted dose curve at least 0.9, where 1 is the maximum). Summed up:
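Compounds were first screened in duplicate at 10 uM against recombinant CYP3A4 produced in insect cells, then actives were run in concentration series. Enzyme activity was measured by fluorescence after 0.33 hour, with acetonitrile as baseline.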

For assay [10], the target named is human CYP19A1, CYP19A1 (gene 1588) (UniProt P11511). The assay is described as follows: NVS_ADME_hCYP19A1: NovaScreen (NVS) CYP450-related Enzyme Activity (ADME) Assay for human CYP19A1 (AID 2283098; active means hit-call score of the fitted dose curve at least 0.9, where 1 is the maximum). Summed up:
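Biochem, cell-free; recombinant enzyme + specific substrate; fluorescence intensity at 0.5 h post-dose; 10 uM duplicate primary, conc. series for actives; acetonitrile = negative control/baseline; positive and negative controls on every plate.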

Assay [11] addresses Cytochrome P450 2C18 (Homo sapiens) (UniProt P33260). As to the kind of experiment: NVS_ADME_hCYP2C18: NovaScreen (NVS) CYP450-related Enzyme Activity (ADME) Assay for human CYP2C18 (AID 2283103). Summed up: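 Cell-free recombinant human CYP2C18 with fluorogenic substrate; fluorescence intensity read 0.5 h after dosing. Single-point screen at 10 uM in duplicate, then concentration-response up to 20 uM; loss of signal fitted against acetonitrile baseline.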

Assay [12] addresses human CYP2C8, CYP2C8 (gene 1558) (UniProt P10632). As to the kind of experiment: NVS_ADME_hCYP2C8: NovaScreen (NVS) CYP450-related Enzyme Activity (ADME) Assay for human CYP2C8 (AID 2283104). Summed up: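 Recombinant human CYP2C8 with fluorogenic substrate, 0.5 h, fluorescence intensity; signal loss fitted versus acetonitrile. Screened in duplicate at 10 uM, then actives run in concentration-response up to 20 uM.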

Assay [13] has as its target human CYP4F12, CYP4F12 (gene 66002) (UniProt Q9HCS2). As to the kind of experiment: NVS_ADME_hCYP4F12: NovaScreen (NVS) CYP450-related Enzyme Activity (ADME) Assay for human CYP4F12 (AID 2283111; active means hit-call score of the fitted dose curve at least 0.9, where 1 is the maximum). Summed up: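 Cell-free fluorescence assay of recombinant human CYP4F12 activity on a specific substrate, read 0.5 h after dosing. Primary screen in duplicate at 10 uM, then concentration series for actives; loss of signal fitted against acetonitrile negative control.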

The term AC50 denotes the concentration giving half of the maximal activity seen.

Structures are written as SMILES. Records with an inconclusive call do not appear. Some compounds were tested as several samples or in several runs, with calls that do not always agree. Calls of active or inactive are those of the source. How the source made its calls, unless noted: active means hit-call score of the fitted dose curve at least 0.9, where 1 is the maximum; inactive means score below 0.9.

Chain of E-selectin (Homo sapiens) (P16581 whole entry, looked up): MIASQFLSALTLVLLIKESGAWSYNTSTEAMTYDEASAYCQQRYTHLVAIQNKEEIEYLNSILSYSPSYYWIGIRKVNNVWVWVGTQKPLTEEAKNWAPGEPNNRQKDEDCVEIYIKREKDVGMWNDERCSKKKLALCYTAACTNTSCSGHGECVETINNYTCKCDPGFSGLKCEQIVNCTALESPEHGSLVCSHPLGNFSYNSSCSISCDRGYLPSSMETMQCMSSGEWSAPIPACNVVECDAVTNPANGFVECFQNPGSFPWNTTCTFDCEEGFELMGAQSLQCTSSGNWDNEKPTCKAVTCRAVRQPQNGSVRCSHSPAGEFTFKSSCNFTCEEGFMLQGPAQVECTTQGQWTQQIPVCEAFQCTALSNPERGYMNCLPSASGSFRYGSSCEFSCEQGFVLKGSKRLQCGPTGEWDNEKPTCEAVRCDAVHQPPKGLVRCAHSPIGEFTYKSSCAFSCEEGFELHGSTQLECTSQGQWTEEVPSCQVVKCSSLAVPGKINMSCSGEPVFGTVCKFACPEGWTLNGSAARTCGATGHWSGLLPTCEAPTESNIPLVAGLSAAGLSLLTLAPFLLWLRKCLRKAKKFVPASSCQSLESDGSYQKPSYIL
Chain of human CYP19A1, CYP19A1 (gene 1588) (P11511 whole entry, looked up): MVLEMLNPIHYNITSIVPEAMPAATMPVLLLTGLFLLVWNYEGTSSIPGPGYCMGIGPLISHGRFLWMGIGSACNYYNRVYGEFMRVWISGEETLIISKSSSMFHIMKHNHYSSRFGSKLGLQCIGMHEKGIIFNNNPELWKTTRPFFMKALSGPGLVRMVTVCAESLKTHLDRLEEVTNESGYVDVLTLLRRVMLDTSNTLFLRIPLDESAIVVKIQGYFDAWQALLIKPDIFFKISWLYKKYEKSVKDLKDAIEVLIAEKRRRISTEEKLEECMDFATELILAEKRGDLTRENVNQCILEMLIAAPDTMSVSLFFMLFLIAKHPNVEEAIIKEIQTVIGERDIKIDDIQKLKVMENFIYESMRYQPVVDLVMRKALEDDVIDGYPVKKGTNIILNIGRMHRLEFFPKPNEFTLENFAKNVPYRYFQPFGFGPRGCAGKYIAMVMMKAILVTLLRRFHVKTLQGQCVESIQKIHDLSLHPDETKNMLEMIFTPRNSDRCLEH
Chain of human CYP4F12, CYP4F12 (gene 66002) (Q9HCS2 whole entry, looked up): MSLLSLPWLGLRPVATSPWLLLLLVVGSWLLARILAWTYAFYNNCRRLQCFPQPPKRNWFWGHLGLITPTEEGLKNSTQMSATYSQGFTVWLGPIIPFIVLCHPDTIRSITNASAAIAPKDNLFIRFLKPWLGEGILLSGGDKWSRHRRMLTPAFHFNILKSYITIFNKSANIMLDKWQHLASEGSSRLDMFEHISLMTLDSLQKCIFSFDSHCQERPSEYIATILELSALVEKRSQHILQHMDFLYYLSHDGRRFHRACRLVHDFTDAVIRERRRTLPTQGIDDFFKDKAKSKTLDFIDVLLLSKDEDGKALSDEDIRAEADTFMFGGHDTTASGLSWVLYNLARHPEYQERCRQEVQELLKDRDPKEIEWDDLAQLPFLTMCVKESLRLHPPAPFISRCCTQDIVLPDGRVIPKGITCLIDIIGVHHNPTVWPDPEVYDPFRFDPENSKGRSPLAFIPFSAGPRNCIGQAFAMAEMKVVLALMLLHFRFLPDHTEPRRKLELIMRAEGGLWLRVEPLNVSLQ
Chain of human CYP2D6, CYP2D6 (gene 1565) (P10635 whole entry, looked up): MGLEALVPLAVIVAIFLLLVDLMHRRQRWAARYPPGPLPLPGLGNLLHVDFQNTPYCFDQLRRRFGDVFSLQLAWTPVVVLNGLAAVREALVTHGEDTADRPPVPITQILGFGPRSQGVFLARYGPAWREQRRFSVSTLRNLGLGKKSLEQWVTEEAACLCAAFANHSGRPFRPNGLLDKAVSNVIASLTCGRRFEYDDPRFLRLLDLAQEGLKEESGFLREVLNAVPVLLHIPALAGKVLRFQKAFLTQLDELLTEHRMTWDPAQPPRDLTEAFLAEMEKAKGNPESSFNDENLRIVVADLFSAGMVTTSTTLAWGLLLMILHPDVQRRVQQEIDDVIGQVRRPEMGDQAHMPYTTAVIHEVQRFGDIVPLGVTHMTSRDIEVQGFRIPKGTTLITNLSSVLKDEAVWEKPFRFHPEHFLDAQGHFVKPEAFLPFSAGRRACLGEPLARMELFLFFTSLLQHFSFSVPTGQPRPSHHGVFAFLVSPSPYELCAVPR
Chain of Cytochrome P450 3A4 (Homo sapiens) (P08684 whole entry, looked up): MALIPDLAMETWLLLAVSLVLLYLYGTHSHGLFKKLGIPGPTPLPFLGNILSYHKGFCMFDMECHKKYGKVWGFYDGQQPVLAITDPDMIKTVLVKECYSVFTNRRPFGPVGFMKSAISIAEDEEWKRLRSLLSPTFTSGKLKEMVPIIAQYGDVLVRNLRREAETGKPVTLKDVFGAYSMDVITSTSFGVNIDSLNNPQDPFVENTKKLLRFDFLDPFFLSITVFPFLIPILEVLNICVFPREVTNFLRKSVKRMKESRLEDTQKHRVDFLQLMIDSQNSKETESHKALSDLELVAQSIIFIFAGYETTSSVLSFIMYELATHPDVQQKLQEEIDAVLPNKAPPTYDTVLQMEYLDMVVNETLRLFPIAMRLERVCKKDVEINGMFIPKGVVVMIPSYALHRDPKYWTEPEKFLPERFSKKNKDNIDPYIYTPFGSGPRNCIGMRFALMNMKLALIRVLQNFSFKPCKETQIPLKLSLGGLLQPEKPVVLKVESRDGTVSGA
Chain of human CYP2C8, CYP2C8 (gene 1558) (P10632 whole entry, looked up): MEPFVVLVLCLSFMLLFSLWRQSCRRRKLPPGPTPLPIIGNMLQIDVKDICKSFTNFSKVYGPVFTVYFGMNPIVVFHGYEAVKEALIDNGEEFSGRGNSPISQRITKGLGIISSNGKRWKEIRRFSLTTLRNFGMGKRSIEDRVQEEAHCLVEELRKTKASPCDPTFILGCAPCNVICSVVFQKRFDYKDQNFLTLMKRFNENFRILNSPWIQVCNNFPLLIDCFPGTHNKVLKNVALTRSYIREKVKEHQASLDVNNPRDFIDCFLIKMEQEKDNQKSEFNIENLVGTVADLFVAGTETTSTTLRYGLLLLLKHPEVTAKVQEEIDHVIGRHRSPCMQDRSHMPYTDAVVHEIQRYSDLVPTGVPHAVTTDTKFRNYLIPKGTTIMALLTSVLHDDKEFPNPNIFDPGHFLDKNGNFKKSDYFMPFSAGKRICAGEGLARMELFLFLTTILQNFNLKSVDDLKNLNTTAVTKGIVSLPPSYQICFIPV
Chain of Cytochrome P450 2C18 (Homo sapiens) (P33260 whole entry, looked up): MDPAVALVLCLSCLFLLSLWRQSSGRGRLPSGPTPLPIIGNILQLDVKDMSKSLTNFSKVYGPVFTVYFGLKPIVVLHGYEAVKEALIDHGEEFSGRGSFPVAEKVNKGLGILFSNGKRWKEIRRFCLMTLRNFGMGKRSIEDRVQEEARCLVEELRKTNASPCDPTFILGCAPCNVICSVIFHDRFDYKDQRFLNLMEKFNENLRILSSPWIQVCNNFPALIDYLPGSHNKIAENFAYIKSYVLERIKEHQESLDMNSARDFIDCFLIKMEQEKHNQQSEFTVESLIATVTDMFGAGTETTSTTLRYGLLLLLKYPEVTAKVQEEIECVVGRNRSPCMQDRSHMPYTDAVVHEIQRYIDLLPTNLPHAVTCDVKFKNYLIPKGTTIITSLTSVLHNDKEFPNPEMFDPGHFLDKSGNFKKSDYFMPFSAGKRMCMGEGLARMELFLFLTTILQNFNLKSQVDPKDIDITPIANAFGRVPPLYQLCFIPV

Regarding `O=C(O)COc1ccc(Cl)cc1Cl`, the result in assay [1], in [2], in assay [3], in [4], in assay [5] and in [6] was inactive. Besides, the concentration at half-maximal activity (AC50) in assay [7] is 10 µM (active).

Consider `N#CN`, for which the outcome in assay [2], in [3], in assay [4], in assay [5] and in [6] was inactive.

For `[2H]C1([2H])[n+]2ccccc2-c2cccc[n+]2C1([2H])[2H]`, the outcome in assay [1], in assay [2], in assay [3], in [4], in [5] and in assay [6] was inactive. Also, the AC50 in assay [8] is 2.03 µM (active); in [9] it was 2.25 µM (active).

As for `CCC(C)Nc1c([N+](=O)[O-])cc(C(C)(C)C)cc1[N+](=O)[O-]` (configuration not stated), the outcome in assay [2] and in [6] was inactive. The concentration at half-maximal activity (AC50) in [3] was 31.9 µM (active); in assay [4], 20 µM (active); in [5] it was 29.6 µM (active).

For the compound `O=C(O)C(F)(F)C(F)(F)C(F)(F)C(F)(F)C(F)(F)C(F)(F)C(F)(F)F`, the outcome in assay [1], in [2], in assay [3], in assay [4], in assay [5] and in assay [6] was inactive. Also, the outcome in assay [10], in assay [11], in [12] and in assay [13] was inactive. In assay [4], the concentration at half-maximal activity (AC50) is 44.3 µM (active).

For the compound `COc1cc(OC)nc(NC(=O)NS(=O)(=O)c2cc(NC=O)ccc2C(=O)N(C)C)n1`, the result in assay [1], in assay [2], in [3], in assay [4], in [5] and in [6] was inactive.

For the compound `CCS(=O)(=O)c1cccnc1S(=O)(=O)NC(=O)Nc1nc(OC)cc(OC)n1`, the result in assay [2], in assay [3], in [4], in assay [5] and in assay [6] was inactive.
